From PubChem BioAssay
BoNT A protease: BoNT A light chain protease inhibition; 0.17% of 360,000 active; inhibition, % at 10 µM; multiplex microsphere protease substrate cleavage, flow cytometry; further: plate controls were buffer without enzyme for full effect and enzyme alone for no effect
Anthrax LF inh2: inhibitors of Bacillus anthracis lethal factor protease; P15917; multiplex microsphere protease cleavage assay, LF; inhibition, % at 10 µM; 0.12% of 360,000 active; AID 588501; further: plate controls were buffer without enzyme for full effect and enzyme alone for no effect
Target sequence (P15917 whole entry, looked up): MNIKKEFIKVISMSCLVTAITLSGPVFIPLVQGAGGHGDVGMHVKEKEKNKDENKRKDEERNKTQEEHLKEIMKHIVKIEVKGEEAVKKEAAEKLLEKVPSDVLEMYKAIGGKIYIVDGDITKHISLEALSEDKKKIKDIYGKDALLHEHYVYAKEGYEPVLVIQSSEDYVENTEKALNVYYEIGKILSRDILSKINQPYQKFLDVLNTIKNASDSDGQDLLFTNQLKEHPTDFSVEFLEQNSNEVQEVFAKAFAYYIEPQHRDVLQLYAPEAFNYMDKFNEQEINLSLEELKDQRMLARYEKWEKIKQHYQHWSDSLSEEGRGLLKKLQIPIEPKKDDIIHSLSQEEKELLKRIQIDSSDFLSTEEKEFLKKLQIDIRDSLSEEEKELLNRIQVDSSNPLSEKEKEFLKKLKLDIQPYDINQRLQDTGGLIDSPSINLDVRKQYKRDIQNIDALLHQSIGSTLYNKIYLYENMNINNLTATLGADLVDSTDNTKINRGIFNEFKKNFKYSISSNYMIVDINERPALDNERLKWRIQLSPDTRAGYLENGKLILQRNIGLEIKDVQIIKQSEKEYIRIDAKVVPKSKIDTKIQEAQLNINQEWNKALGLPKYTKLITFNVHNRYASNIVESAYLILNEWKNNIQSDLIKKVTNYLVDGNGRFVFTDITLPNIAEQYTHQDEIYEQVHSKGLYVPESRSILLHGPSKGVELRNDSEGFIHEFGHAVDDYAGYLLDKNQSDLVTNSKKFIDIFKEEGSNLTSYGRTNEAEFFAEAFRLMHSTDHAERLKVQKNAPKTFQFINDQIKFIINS
Bead autofluor: flagged as autofluorescent in microsphere protease counterscreen; compound autofluorescence counterscreen, microsphere flow cytometry; stronger effect = higher value; fluorescence intensity (concentration not given with the values); 3.1% of 360,000 active; in the data active means fluorescence intensity above about 16000; inconclusive means no clear call, values can overlap the other calls
BJeLR lethal: kills HRASV12-expressing BJeLR cells; BJeLR (HRASV12) viability, CellTiter-Glo ATP luminescence, 48 h; inhibition, % (no concentration beside the values); 0.17% of 300,000 active; AID 1554; in the data active means inhibition above about 50%; inconclusive means no clear call, values can overlap the other calls
BoNT-F LC inh: BoNT F light chain protease inhibition; AID 588497; 0.22% of 360,000 active; inhibition, % at 10 µM; Multiplex microsphere protease cleavage assay, flow cytometry; in the data active means inhibition above about 35%, passing the limit was not always enough; inconclusive means no clear call, values can overlap the other calls; further: plate controls were buffer without enzyme for full effect and enzyme alone for no effect
* = called active by the depositor; ? = inconclusive; . = no result given; + = active, no number. Only some compounds are listed: those with a hit (about 3.5% of all), similar ones and a draw of the others. Unless noted, no stated cut-off is given here; in the data, active means inhibition above about 30%; inconclusive means no clear call, values can overlap the other calls; inactive means below that.

SMILES	BoNT A protease	Anthrax LF inh2	Bead autofluor	BJeLR lethal	BoNT-F LC inh
NC(=S)N/N=C/c1ccccc1OCc1cccc(Cl)c1	-0.7	1.9	2502	-12.0	-5.3
O=[N+]([O-])c1ccc(C=CC=Cc2ccccc2)cc1	19.1	16.4	3677	.	10.0
CCC(=O)Nc1nnc(Cc2ccccc2)s1	-0.5	-5.1	9909	-4.2	-4.4
COC(=O)N1CC(c2ccccc2)CC1=O (stereo unspecified)	1.1	-0.5	19692*	6.3	2.6
CN(c1ccccc1)S(=O)(=O)c1cccc(NC(=O)c2ccc(Cl)c([N+](=O)[O-])c2)c1	-75.1	-17.9	15380	.	-108.8
O=c1c2ccccc2sn1-c1cc(S(=O)(=O)N2CCOCC2)ccc1N1CCOCC1	82.9*	1.4	9835	0.5	23.4
O=C(COc1ccc(Br)cc1)Nc1ccc(-c2nnc(-c3ccco3)o2)cc1	-7.3	1.1	21839*	-10.1	-7.6
O=C(CCl)N1c2ccccc2Sc2ccc3ccccc3c21	-0.1	-2.1	3468	.	0.1
Cn1c(=O)c2c(nc(N3CCNCC3)n2Cc2ccccc2Cl)n(C)c1=O	-0.1	-0.9	2687	-0.5	-1.9
NCCc1nnc(SCc2ccccc2Cl)o1	7.7	?	3185	-0.1	44.8*
CCC1Oc2ccc(C)cc2N(CC(=O)NCCCN2CCCCC2C)C1=O (stereo unspecified)	0.9	-3.3	5358	4.2	7.3
COC(=O)c1c(NS(=O)(=O)c2cccs2)sc2c1CCCC2	-4.0	-4.9	25083*	4.9	-7.0
CCOCCc1nnc(NC(=O)C(CC)c2ccccc2)s1 (stereo unspecified)	-0.5	-0.1	16622*	0.9	-4.6
CC(C)(C)OC(=O)NCCc1nnc(SCc2ccccc2)o1	.	.	.	1.2	.
CCCCNC(=O)c1cnc(Cc2c[nH]c3ccccc23)c(I)c1	2.3	-9.4	3340	.	-18.4
CCOc1ccccc1NC(=O)Cn1nnc(C(=O)NCc2ccc3c(c2)OCO3)c1N	0.1	-3.9	5777	2.6	1.3
COc1ccccc1-n1c(SCC(N)=O)nnc1-c1ccc(S(=O)(=O)N2CCCCC2)cc1	0.4	-0.5	22234*	-14.4	4.5
O=C(O)C1C2C=CC(C2)C1C(=O)N1CCOCC1 (stereo unspecified)	0.2	2.0	12793	-2.0	1.2
Cc1ccc2[nH]cc(C(=O)CN3CCN(C)CC3)c2c1	?	-1.5	23399*	5.9	-2.5
COc1ccc(NC(=O)c2ccccc2NC(=O)C2CCCCC2C(=O)O)cc1 (stereo unspecified)	-1.5	-2.1	4484	.	?
COc1ccc(/C=c2\sc3nc(-c4ccccc4OC)nn3c2=O)c(OC)c1	1.9	-19.1	7220	-1.2	8.1
O=C(CSc1nnc(-c2ccncc2)n1C1CCCCC1)Nc1cccc(O)c1	-0.3	-3.2	16523*	4.0	-1.5
Cn1cc(Cc2ccc(C(=O)N3CCOCC3)cn2)c2ccccc21	0.1	-0.8	3668	.	-3.6
Cn1c(SCc2cccc3ccccc23)nnc1-c1ccco1	0.2	1.2	2599	-7.1	-3.9
O=C(Nc1ccccc1)N1CCN(c2nc3ccccc3s2)CC1	2.2	-1.1	21122*	-1.3	2.8
SMILES	BoNT A protease	Anthrax LF inh2	Bead autofluor	BJeLR lethal	BoNT-F LC inh
CNC(=O)COC(=O)c1ccccc1Oc1ccccc1	-0.8	-1.1	16994*	-8.3	1.2
CN(C)CCCNCCCNC(=O)/C(=N\O)c1ccccn1	?	0.1	22814*	3.9	-3.4
O=C(Nc1nnc([C@@H]2C[C@H](O)[C@@H](CO)O2)s1)Nc1ccccc1F	-0.2	1.0	3879	.	4.6
O=[N+]([O-])c1ccc(C(=Nc2cccc3ccccc23)N2CCOCC2)cc1	-1.9	-4.5	17545*	-3.5	-4.3
Cc1ccc(-c2[nH]nc3c2C(c2cccnc2)C(C#N)=C(N)O3)cc1 (stereo unspecified)	?	-3.4	23057*	-0.8	0.1
CCc1nc2ccc(C(=O)N(C)CCN(C)C)cn2c1N(C)CCC(C)C	-0.1	-1.5	3959	.	0.0
CCc1cccc(CC)c1-n1c(SCC(=O)N2CCc3ccccc3C2)nnc1-c1cccnc1	17.9	15.5	36354*	-2.0	19.1
O=C1c2ccccc2C(=O)N1CCC(=O)N1CCc2ccccc21	1.4	-5.8	22459*	.	2.8
CSc1ncc(Cl)c(C(=O)C(C#N)c2nc3c(C)cc(C)cc3c(=O)[nH]2)n1 (stereo unspecified)	1.4	-8.8	4327	1.8	-2.5
COc1ccc(NC(=O)Nc2ccc(F)cc2F)c(C)c1	?	0.4	21747*	-2.0	-0.2
Cc1ccc(OCc2nnc(SCC(=O)O)n2N)cc1	0.0	0.2	9404	17.9	-10.2
CCOC(=O)c1ccc(NC(=O)CC2Sc3ncnn3C2=O)cc1 (stereo unspecified)	-1.2	-0.7	10272	-11.5	-8.1
CN1OC[C@@H]2CN(C(=O)NC3CCCCC3)[C@H](c3ccc(N4CCCCC4)cc3)C[C@@H]21	1.0	-2.9	7045	.	0.7
CCCN(CCC)CC(O)CN1C(=O)N(CN2C(=O)N(CC(O)CN(CCC)CCC)C(=O)C2(C)C)C(C)(C)C1=O (stereo unspecified)	2.4	-2.4	4587	-0.5	11.4
Cc1ccccc1NC(=O)C(C)O/N=C/c1cccc([N+](=O)[O-])c1 (stereo unspecified)	-0.7	-4.3	3547	3.3	-21.5
COc1ccc(-c2cn3cc(C)ccc3n2)cc1OC	-0.2	1.1	3641	2.0	7.6
COC(=O)c1cc(C(=O)OC)n(Cc2ccc(Br)cc2)n1	?	-2.3	21618*	-7.9	-4.9
CN(N)C(=S)Nc1ccc(F)cc1	-0.7	-5.5	3501	-4.0	1.3
O=c1[nH]cnc2sc3c(c12)CCCC3	-3.0	-1.6	23869*	1.8	-7.1
Cc1nc2ccccc2n1CCc1nc2c3ccccc3nc(=S)n2[nH]1	?	-0.5	23484*	-2.1	-4.5
COC(=O)C(O)(CC(=O)Nc1ccc(OC)cc1)C(F)(F)F (stereo unspecified)	0.5	1.9	3549	6.2	21.1
CCOc1ccc(N2CSC(=S)N(c3ccc(OCC)cc3)C2)cc1	-0.4	31.9*	3691	7.2	?
